Source: PubChem
This is a sample that favours compounds with a hit; in the whole collection about 3.6% have one here.
Anthrax LF prot: Bacillus anthracis LF protease inhibitors, primary screen, biochemical, multiplex microsphere, MLPCN library. multiplex microsphere protease cleavage assay. 360,000 tested, 0.12% active. AID 588501, 2011. Lethal factor (Bacillus anthracis), P15917. inhibition, % at 10 µM; note: plate controls were buffer without enzyme for full effect and enzyme alone for no effect
BoNT F protease: BoNT/F light chain protease inhibitors, primary screen, biochemical, flow cytometry, MLPCN library; Botulinum neurotoxin type F light chain protease (Clostridium botulinum); Multiplex microsphere protease cleavage assay; inhibition, % at 10 µM; 360,000 tested, 0.22% active; in the data active = inhibition above about 35%, passing the limit was not always enough; inconclusive = no clear call, values can overlap the other calls; note: plate controls were buffer without enzyme for full effect and enzyme alone for no effect
Autofluor counter: compound fluorescence in toxin protease inhibitor counterscreen; compound autofluorescence counterscreen, microsphere flow cytometry; stronger effect = higher value; fluorescence intensity (no concentration beside the values); 360,000 tested, 3.1% active; in the data active = fluorescence intensity above about 16000; inconclusive = no clear call, values can overlap the other calls
BoNT A protease: BoNT/A light chain protease inhibitors, primary screen, biochemical, flow cytometry, MLPCN library; multiplex microsphere protease substrate cleavage; inhibition, % at 10 µM; 360,000 tested, 0.17% active; AID 588499, 2011; note: plate controls were buffer without enzyme for full effect and enzyme alone for no effect
MazF activator: activators of E. coli MazEF toxin-antitoxin RNase, primary screen, biochemical, fluorescence, uHTS; AID 504720, 2011; Endoribonuclease toxin MazF (Escherichia coli (strain K12)), P0AE70; FAM/BHQ RNA-DNA oligo cleavage fluorescence, 5 h; 350,000 tested, 0.32% active; activation, % at 20 µM; in the data active = activation above about 50%
Target sequence (P0AE70 whole entry, looked up): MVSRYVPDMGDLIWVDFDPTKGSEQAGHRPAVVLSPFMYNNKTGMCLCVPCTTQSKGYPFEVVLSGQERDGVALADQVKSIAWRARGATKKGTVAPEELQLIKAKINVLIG
An asterisk follows results filed as active. Cut-off read from the data, not from the text of the source, unless noted: active = inhibition above about 30%; inconclusive = no clear call, values can overlap the other calls; inactive = below that.

For CSc1nnc(-c2cnccn2)n1C the results were Anthrax LF prot 0, BoNT F protease -5, Autofluor counter 23864*, BoNT A protease -1 and MazF activator 14.
Screening CCc1nc(Nc2ccccc2F)c2oc3ccccc3c2n1 returned Anthrax LF prot -8, BoNT F protease inconclusive, Autofluor counter 4380, BoNT A protease -3 and MazF activator 6.
Cc1ccc(C)c(S(=O)(=O)NCc2cccnc2)c1 was read as Anthrax LF prot -2, BoNT F protease -4, Autofluor counter 21139*, BoNT A protease -2 and MazF activator 6.
For CC1(C)CC(=O)C(C(c2cccnc2)C2C(=O)CC(C)(C)CC2=O)C(=O)C1 the results were Anthrax LF prot 1, BoNT F protease 6, Autofluor counter 22323*, BoNT A protease 2 and MazF activator -11.
For Cc1ccc(S(=O)(=O)Nc2ccccc2C(=O)N2CCCCCC2)cc1 the results were Anthrax LF prot -6, BoNT F protease -3, Autofluor counter 3679, BoNT A protease -3 and MazF activator -8.
For c1ccc(Cn2nnc3c(N4CCCC4)ncnc32)cc1 the results were Anthrax LF prot 0, BoNT F protease -4, Autofluor counter 16477*, BoNT A protease -1 and MazF activator -3.
`Cc1nn(C(=O)CNS(=O)(=O)c2ccccc2)c(C)c1Sc1ccc(Cl)cc1` gave Anthrax LF prot -2, BoNT F protease -16, Autofluor counter 2646, BoNT A protease -1 and MazF activator -12.
For O=C(CSc1ncn[nH]1)N(C1CCCCC1)C1CCCCC1 the results were Anthrax LF prot 2, BoNT F protease -3, Autofluor counter 20145*, BoNT A protease -1 and MazF activator -3.
`CCOC(=O)C1(C)CCCN(C(=O)c2cccnc2)C1` (centres undefined) gave Anthrax LF prot -9, BoNT F protease -2, Autofluor counter 4176 and BoNT A protease 0.
COc1ccc(-c2cn3ccccc3n2)cc1OC was read as Anthrax LF prot -1, BoNT F protease 9, Autofluor counter 20804*, BoNT A protease 6 and MazF activator 0.
`O=C(Nc1ccc2oc(-c3ccccc3)nc2c1)C1CCCO1` (centres undefined) gave Anthrax LF prot -2, BoNT F protease -30, Autofluor counter 2092, BoNT A protease -2 and MazF activator 7.
`COc1ccc(CCNC(=O)CN2C(=O)c3cccc4cccc(c34)C2=O)cc1OC` gave Anthrax LF prot -1, BoNT F protease 4, Autofluor counter 2258, BoNT A protease 1 and MazF activator -4.
For O=C(c1ccc(COc2ccccc2[N+](=O)[O-])o1)N1CCCCC1 the results were Anthrax LF prot -1, BoNT F protease -1, Autofluor counter 19870*, BoNT A protease 0 and MazF activator -2.
Screening Nc1c(-c2cccs2)cnn1-c1nc(-c2ccc(F)cc2)cs1 returned Anthrax LF prot -2, BoNT F protease 1, Autofluor counter 15352, BoNT A protease 2 and MazF activator -15.
`COc1ccc(NC(=O)CSc2nnc(-c3ccco3)n2C)cc1` gave Anthrax LF prot -2, BoNT F protease -4, Autofluor counter 2769, BoNT A protease 0 and MazF activator 1.
`COC(=O)c1ccc2c(=O)n(NC(C)=O)c(=S)[nH]c2c1` gave Anthrax LF prot -3, BoNT F protease -5, Autofluor counter 23622*, BoNT A protease -2 and MazF activator -4.
`CC(C)Cn1c(SCC(=O)c2ccc(Cl)s2)nnc1-c1ccco1` gave Anthrax LF prot -2, BoNT F protease 1, Autofluor counter 22317*, BoNT A protease 1 and MazF activator 9.
For CC(=O)Oc1oc(-c2ccccc2)nc1C=Nc1ccc(N(C)C)cc1 the results were Anthrax LF prot 15, BoNT F protease inconclusive, Autofluor counter 4059, BoNT A protease 0 and MazF activator 11.
For CCC(CC)C(=O)Nc1nnc(S(=O)(=O)N2c3ccccc3CC2C)s1 (centres undefined) the results were Anthrax LF prot 1, BoNT F protease 0, Autofluor counter 5881, BoNT A protease 1 and MazF activator -3.
`Cc1ccc(N2CCN(C(=O)N3CCCC3)CC2)cc1C` gave Anthrax LF prot -3, BoNT F protease 2, Autofluor counter 16586*, BoNT A protease 0 and MazF activator 1.
